This note sets out measurements from PubChem BioAssay (NCI).

What all share (assay): NCI-60 one-dose screen, 48 h (100 = growth as untreated, 0 = no growth, -100 = all killed)
Details in all cases: 10 µM

For assay [1], the system named is HCT-15 colon.
The test system of assay [2] is HT29 colon.
Assay [3] concerns SNB-75 CNS.
Assay [4] deals with SNB-19 CNS.
The test system of assay [5] is U251 CNS.
Assay [6] concerns PC-3 prostate.
The test system of assay [7] is SK-MEL-5 melanoma.
Assay [8] concerns UACC-62 melanoma.
The subject of assay [9] is LOX IMVI melanoma.
Assay [10] deals with SK-MEL-28 melanoma.
Assay [11] relates to SK-MEL-2 melanoma.
For assay [12], the system named is EKVX NSCLC.
For assay [13], the system named is SN12C renal.
Assay [14] concerns UO-31 renal.
The test system of assay [15] is TK-10 renal.
For assay [16], the system named is ACHN renal.
Assay [17] deals with CAKI-1 renal.
Assay [18] deals with A498 renal.
Assay [19] has as its system CCRF-CEM leukemia.
Assay [20] relates to MOLT-4 leukemia.

This is part of a sample that, as a whole, favours compounds with a hit. Of some 83,000 tested, about 20% had one in any assay.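 Treatment: one concentration, 48 hours, 96-well format. Scoring: percent growth, with anything below 10 considered active.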 A number with no mark means an inactive call. The source made the active and inactive calls.

On to `C=C[C@@]12CN3CC[C@]1(O)[C@@](C(=O)OC)(CO2)c1[nH]c2ccccc2c1C3`, for which the growth in assay [1] is 63.7%; in assay [2] it was 92.7%; in assay [3], 105%; in [4], 84.4%; in assay [5] it was 81.8%; in assay [6] it was 41.3%. For the same compound, the growth is 18.3% in assay [7]; 63.9% in [8]; 67.2% in assay [9]; 89.4% in assay [10]; 86.1% in assay [11]; 53.5% in [12]. Also, the growth in assay [13] is 67.5%; in assay [14] it was 69.5%; in [15] it was 97%; in assay [16], 73.6%; in assay [17] it was 70.1%; in [18], 81.8%. For the same compound, the growth in assay [19] was 55.3%; in [20], 76.7%.
As to `O=C1NC(=NC2CCCCCC2)N/C1=C\c1ccc2ncoc2c1`, the growth was 13% in assay [1]; 56.1% in assay [2]; 14.7% in assay [3]; 29.7% in assay [4]; 32.7% in [5]; 53.8% in assay [6]. Moreover, the growth in assay [7] was 21.1%; in assay [8], 19.3%; in [9] it was 22.2%; in assay [10] it was 27.5%; in assay [11], 22.9%; in assay [12] it was 38.8%. Besides, the growth in assay [13] was 21.1%; in assay [14], 4.42% (active); in [15], 43.8%; in assay [16], 9.91% (active); in assay [17] it was 10%; in [18], -9.1% (active). The figures for the growth in [19] and in [20] were 18% and 38.2%, respectively.
In the case of `CN(CCF)c1ccc(/C=C/C(=O)c2ccc(N)cc2O)cc1`, the growth in [1] was 49.8%; in assay [2] it was 42.8%; in assay [3], 102%; in [4] it was 84.1%; in [5], 70.3%; in assay [6], 86.5%. The growth is 68.1% in [7]; 90.1% in assay [8]; 78.9% in assay [9]; 101% in [10]; 93% in assay [11]; 93.8% in [12]. In addition, the growth was 76.2% in assay [13]; 53.2% in assay [14]; 100% in assay [15]; 79.3% in assay [16]; 60.4% in [17]; 115% in assay [18]. Also, the growth is 60.8% in [19] and 58% in assay [20].
Regarding `Cc1cc(C)nc(NS(=O)(=O)c2ccc(N/C(N)=N/c3nccc(-c4cccs4)n3)cc2)n1`, the growth in [1] was 97.4%; in [2] it was 108%; in assay [3], 78.6%; in assay [4] it was 100%; in assay [5], 102%; in assay [6], 86.6%. The growth in [7] is 96.2%; in assay [8], 96.3%; in assay [9] it was 77.8%; in [10], 106%; in [11] it was 108%; in assay [12], 83.5%. The growth in [13] was 96.9%; in assay [14] it was 59.1%; in assay [15] it was 117%; in assay [16], 94.8%; in [17] it was 74.2%; in assay [18] it was 117%. The growth was 95% in assay [19] and 96.8% in assay [20].
For `COc1cc(/C=C/C(=O)c2ccc(NC(=O)CN3C(=O)NC(C)(c4ccccc4)C3=O)cc2)cc(OC)c1OC` (stereo not given), the growth was 11.8% in [1]; -2.37% (active) in assay [2]; 83.8% in assay [3]; 42.6% in [4]; -15.7% (active) in assay [5]; 31.9% in assay [6]. The growth in assay [7] is 44.7%; in assay [8], 41.6%; in assay [9], -46.1% (active); in assay [10] it was 49.8%; in assay [11], 86%; in assay [12], 73.2%. In addition, the growth in assay [13] was 10.7%; in assay [14], 73.9%; in assay [15], 98.6%; in [16], 56%; in [17] it was 75.3%; in assay [18], 132%. Further, the growth in [19] is 7.14% (active); in [20], 1.84% (active).
Turning to `Cc1noc2c(Cc3ccc([N+](=O)[O-])cc3)nn(CC(=O)N/N=C/c3ccc(Br)cc3)c(=O)c12`, the growth in assay [1] is 94.8%; in assay [2], 86.1%; in assay [3] it was 104%; in assay [4], 69.6%; in assay [5] it was 70.4%; in assay [6], 78.1%. The growth in [7] was 92%; in assay [8] it was 80.1%; in assay [9] it was 52.2%; in assay [10] it was 96.4%; in [11], 116%; in assay [12], 90.2%. The growth is 81% in assay [13]; 57.7% in assay [14]; 112% in assay [15]; 43.6% in [16]; 84% in assay [17]; 121% in assay [18]. Moreover, the growth in assay [19] and in [20] was 103% each time.
In the case of `COc1ccc2nc(Nc3cccc(NC(=O)c4ccc(CN5CCN(C)CC5)c(C(F)(F)F)c4)c3)ccc2c1`, the growth is -83.4% (active) in assay [1]; -73.9% (active) in assay [2]; -39.5% (active) in assay [3]; -96.8% (active) in assay [4]; -77.5% (active) in assay [5]; -8.06% (active) in [6]. Moreover, the growth was -100% (active) in assay [7]; -93% (active) in [8]; -100% (active) in assay [9]; -96.9% (active) in assay [10]; -98.3% (active) in [11]; -98% (active) in [12]. For the same compound, the growth in assay [13] was -92.6% (active); in assay [14] it was -48.2% (active); in [15] it was -44.4% (active); in [16], -94.8% (active); in [17], -33.7% (active); in [18], -42.3% (active). The figures for the growth in assay [19] and in assay [20] were -10.5% (active) and -44.6% (active), respectively.
On to `Clc1ccc(/C=N/Nc2ncnc3sc4c(c23)CCN(Cc2ccccc2)C4)cc1`, for which the growth in assay [1] is -25.1% (active); in [2] it was -75.3% (active); in [3], -85% (active); in assay [4], 18.4%; in assay [5], -83.8% (active); in assay [6] it was -59.7% (active). Moreover, the growth in assay [7] is 38.9%; in assay [8], 18.9%; in [9], -52.1% (active); in assay [10], -19% (active); in assay [11], 93.5%; in [12], 56.7%. Moreover, the growth is -62.4% (active) in assay [13]; 22.1% in assay [14]; -76.1% (active) in [15]; 27.4% in assay [16]; 34.5% in [17]; -32.2% (active) in assay [18]. In addition, the growth was -24.2% (active) in assay [19] and 4.13% (active) in [20].
